{"source": "paper PMC8384837", "about": "“Expanding the binding specificity for RNA recognition by a PUF domain”", "assay_in_all_cases": "yeast three-hybrid, YBZ-1, SC-Leu-His + 0.5 mM 3-AT, 4 days", "details_in_all_cases": "tags: N-Gal4 AD-HA kept; label: inside an RPR1-promoter hybrid RNA with tandem MS2 sites; ssRNA", "key": {"[1]": {"biological_target": "PUM1 PUF domain R3-SCK (Homo sapiens, UniProt Q14671 828-1176, C935S;R936C;Q939K)", "procedure,_shortened": "(§1)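 Sequencing with Illumina followed PCR amplification of the repeat regions from transformants grown four days on SC-Leu (input) or SC-Leu-His + 0.5 mM 3-AT (selection). The transformants were strain YBZ-1 with a LexA–MS2 coat fusion and a HIS3 reporter, carrying Pumilio-1 PUF domain libraries and matching RNA elements. The interaction score is the log change in variant frequency from input to selection, computed in log2 with a pseudocount of 1 for absent variants.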"}, "[2]": {"biological_target": "PUM1 PUF domain R3-RAR (Homo sapiens, UniProt Q14671 828-1176, C935R;R936A;Q939R)", "procedure,_shortened": "as §1"}, "[3]": {"biological_target": "PUM1 PUF domain R4-DFS (Homo sapiens, UniProt Q14671 828-1176, N971D;H972F;Q975S)", "procedure,_shortened": "as §1"}, "[4]": {"biological_target": "PUM1 PUF domain R8-SWQ (Homo sapiens, UniProt Q14671 828-1176, N1122S;Y1123W)", "procedure,_shortened": "as §1"}, "[5]": {"biological_target": "PUM1 PUF domain R4-DYM (Homo sapiens, UniProt Q14671 828-1176, N971D;H972Y;Q975M)", "procedure,_shortened": "as §1"}, "[6]": {"biological_target": "PUM1 PUF domain R3-SRN (Homo sapiens, UniProt Q14671 828-1176, C935S;Q939N)", "procedure,_shortened": "as §1"}, "[7]": {"biological_target": "PUM1 PUF domain R4-FNA (Homo sapiens, UniProt Q14671 828-1176, N971F;H972N;Q975A)", "procedure,_shortened": "as §1"}, "[8]": {"biological_target": "PUM1 PUF domain R5-RPM (Homo sapiens, UniProt Q14671 828-1176, C1007R;R1008P;Q1011M)", "procedure,_shortened": "as §1"}, "[9]": {"biological_target": "PUM1 PUF domain R1-LWK (Homo sapiens, UniProt Q14671 828-1176, S863L;R864W;Q867K)", "procedure,_shortened": "as §1"}}, "data": [{"sequence": "GGCUAGAACUAGUGGAUCCCCCGGCGCCCGGCGGCUCGAGCCCGGGUAAGUGUAAUUAGUCUGCAUGCCGCCGGGCGCCAUGCCUGCAGGUCGACUCUAGAAAACAUG", "values": [{"measurement": "binding signal", "setting": "[1]", "value": "3.52 log2 enrichment (interaction score)"}, {"measurement": "binding signal", "setting": "[2]", "value": "3.75 log2 enrichment (interaction score)"}]}, {"sequence": "GGCUAGAACUAGUGGAUCCCCCGGCGCCCGGCGGCUCGAGCCCGGGUAAGUGUAAAUAGUCUGCAUGCCGCCGGGCGCCAUGCCUGCAGGUCGACUCUAGAAAACAUG", "values": [{"measurement": "binding signal", "setting": "[3]", "value": "6.43 log2 enrichment (interaction score)"}, {"measurement": "binding signal", "setting": "[4]", "value": "4.66 log2 enrichment (interaction score)"}, {"measurement": "binding signal", "setting": "[5]", "value": "4.83 log2 enrichment (interaction score)"}, {"measurement": "binding signal", "setting": "[6]", "value": "4.26 log2 enrichment (interaction score)"}]}, {"sequence": "GGCUAGAACUAGUGGAUCCCCCGGCGCCCGGCGGCUCGAGCCCGGGUAAGUGUAUAUAGUCUGCAUGCCGCCGGGCGCCAUGCCUGCAGGUCGACUCUAGAAAACAUG", "values": [{"measurement": "binding signal", "setting": "[3]", "value": "6.8 log2 enrichment (interaction score)"}, {"measurement": "binding signal", "setting": "[7]", "value": "2.23 log2 enrichment (interaction score)"}]}, {"sequence": "GGCUAGAACUAGUGGAUCCCCCGGCGCCCGGCGGCUCGAGCCCGGGUAAGUGUACAUAGUCUGCAUGCCGCCGGGCGCCAUGCCUGCAGGUCGACUCUAGAAAACAUG", "values": [{"measurement": "binding signal", "setting": "[5]", "value": "5.08 log2 enrichment (interaction score)"}]}, {"sequence": "GGCUAGAACUAGUGGAUCCCCCGGCGCCCGGCGGCUCGAGCCCGGGUAAGUGUUAAUAGUCUGCAUGCCGCCGGGCGCCAUGCCUGCAGGUCGACUCUAGAAAACAUG", "values": [{"measurement": "binding signal", "setting": "[8]", "value": "2.25 log2 enrichment (interaction score)"}]}, {"sequence": "GGCUAGAACUAGUGGAUCCCCCGGCGCCCGGCGGCUCGAGCCCGGGUAAGUGUAAGUAGUCUGCAUGCCGCCGGGCGCCAUGCCUGCAGGUCGACUCUAGAAAACAUG", "values": [{"measurement": "binding signal", "setting": "[6]", "value": "1.88 log2 enrichment (interaction score)"}]}, {"sequence": "GGCUAGAACUAGUGGAUCCCCCGGCGCCCGGCGGCUCGAGCCCGGGUAAGUGUAAAUCGUCUGCAUGCCGCCGGGCGCCAUGCCUGCAGGUCGACUCUAGAAAACAUG", "values": [{"measurement": "binding signal", "setting": "[9]", "value": "4.58 log2 enrichment (interaction score)"}]}]}
